Source: PubChem
A selection: hits, their analogues and other compounds. The true share with any hit is near 1.5%.
MEX-5 binding: C. elegans MEX-5 TCR-2 RNA binding activity | activity score (negative = inhibition of binding), % at 10 µM | Q9XUB2 | hit rate 0.38% among 300,000 | MEX-5/FITC-TCR2 RNA binding, fluorescence polarization; active compounds read low | AID 1832;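 active means inhibition past about -25% in most replicates, and total fluorescence under double the plate's negative control median, limit read from the data; inconclusive means replicates evenly split on the limit, or fluorescence at least double controls; inactive means too little inhibition in most replicates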
GLD-1 TGE inh: GLD-1-TGE RNA interaction inhibition (C. elegans) | purified GLD-1 + fluorescein TGE RNA, fluorescence polarization | inhibition, % at 5.96 µM | hit rate 0.44% among 320,000;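 active means percent inhibition above a per-plate cutoff, the plate mean of test compounds plus 3 SD, cut at about 30% in these data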
IDE cell activ: IDE (human) activation, cell-based. HEK cells, FAbeta-B cleavage, fluorescence polarization; 0% vehicle, 100% cell-free pure enzyme wells. P14735. hit rate 0.073% among 340,000. activation, % at 5.96 µM;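 active means activation above the mean of all tested compounds plus 3 SD, set per screening campaign, cut at about 17% in these data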
Bcl-xL primary: blocks human Bcl-xL binding to Bim BH3 peptide; hit rate 0.7% among 320,000; inhibition, % at 10.9 µM; AID 2129; GST-Bcl-xL / FITC-Bim BH3 peptide fluorescence polarization;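 active means inhibition above the mean of all tested compounds plus 3 SD, cutoff set per campaign, cut at about 30% in these data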;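 further: inhibitors lower millipolarization by displacing the labeled peptide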
Target sequence (Q07817 whole entry, looked up): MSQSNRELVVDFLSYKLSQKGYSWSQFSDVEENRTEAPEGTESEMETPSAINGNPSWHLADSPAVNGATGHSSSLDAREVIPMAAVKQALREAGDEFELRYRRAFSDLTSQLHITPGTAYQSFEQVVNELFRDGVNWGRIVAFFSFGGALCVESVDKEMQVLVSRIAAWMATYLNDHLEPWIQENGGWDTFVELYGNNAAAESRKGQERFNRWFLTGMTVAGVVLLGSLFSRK
MCL1 BIM primary: MCL1-BIM-BH3 interaction inhibition (human); Q07820; GST-MCL1 / FITC-Bim-BH3 fluorescence polarization; inhibition, % at 10.9 µM; hit rate 0.68% among 320,000;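 active means inhibition above the mean inhibition of all tested compounds plus 3 SD, set per campaign, cut at about 40% in these data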;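 further: higher means more loss of mP so more displacement of Bim peptide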
Target sequence (Q07820 whole entry, looked up): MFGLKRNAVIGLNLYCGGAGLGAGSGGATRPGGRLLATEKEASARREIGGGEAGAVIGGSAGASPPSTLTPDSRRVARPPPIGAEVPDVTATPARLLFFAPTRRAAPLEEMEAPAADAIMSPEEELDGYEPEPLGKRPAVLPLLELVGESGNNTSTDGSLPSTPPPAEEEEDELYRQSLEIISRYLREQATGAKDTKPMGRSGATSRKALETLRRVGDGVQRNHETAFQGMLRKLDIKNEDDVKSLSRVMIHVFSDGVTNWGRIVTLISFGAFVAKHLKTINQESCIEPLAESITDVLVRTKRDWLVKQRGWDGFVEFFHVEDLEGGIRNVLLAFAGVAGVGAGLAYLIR
IDE cell inh: inhibits human insulin-degrading enzyme in HEK cells | P14735 | FAbetaB cleavage, fluorescence polarization | inhibition, % at 5.59 µM | hit rate 0.41% among 320,000;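 active means percent inhibition above the average of all tested compounds plus 3 SD, set per screening campaign, cut at about 16% in these data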;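 further: IDE supplied by intact live HEK cells; FP after avidin binding of uncleaved biotin substrate so inhibition keeps polarization high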
BCLXL inh confirm: counter-screen for MCL1 inhibitors: confirmation of human Bcl-xL inhibitors; shares compounds with MCL1 BIM primary; GST-Bcl-xL / FITC-Bim BH3 peptide FP binding; inhibition, % at 10.9 µM; hit rate 54% among 1,700; AID 2166;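 active means inhibition above a cutoff equal to the mean inhibition of all tested compounds plus 3 SD, cut at about 30% in these data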
MCL1 inh confirm: MCL1-BIM-BH3 interaction inhibition, confirmation; GST-MCL1 / FITC-Bim-BH3 fluorescence polarization; hit rate 61% among 1,700; inhibition, % at 10.9 µM; shares compounds with MCL1 BIM primary; AID 2168;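 active means inhibition above the average of all tested compounds plus 3 SD, cut at about 40% in these data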
A number is an active result; – = inactive; ? = inconclusive; · = no result shown; + = active, no number; ! = not confirmed by another sample.

SMILES	MEX-5 binding	GLD-1 TGE inh	IDE cell activ	Bcl-xL primary	MCL1 BIM primary	IDE cell inh	BCLXL inh confirm	MCL1 inh confirm
COC(=O)C1=COC(C)C2CN3CCc4c([nH]c5cc(OC)c(OC)cc45)C3CC12 (stereo not given)	-35.4	53.1	–	92.1	96.2	–	94.3	113.4
CN1C=CC2=C(C#N)C(N)C(C#N)(C#N)C(c3ccccc3)C2C1 (stereo not given)	?	46.5	–	90.1	90.3	–	40.0	56.4
COC(=O)[C@H](C)N(Cc1ccc(Cl)c(Cl)c1)S(=O)(=O)CCNC1CCCC1	·	·	–	·	·	·	·	·
NC(=O)c1ccsc1N	-35	119	·	177	189	–	–	–
Cc1cc(O)c(Oc2cc(C)cc(O)c2O)c(O)c1	-49.3	–	–	–	52.0	–	33.8	45.8
Cc1ccc(-c2csc3ncn(CC#N)c(=O)c23)cc1C	–	–	–	–	58.8	–	–	40.9
CCN(CC)c1ccc2c(-c3ccc(S(=O)(=O)O)cc3S(=O)(=O)[O-])c3ccc(=[N+](CC)CC)cc-3oc2c1	?	155.1	27.4	+	+	–	+	+
COc1ccccc1N1CCN(c2ccnc3cc(Cl)ccc23)CC1	–	–	–	–	–	–	·	·
C/C(O)=c1/ccc2cccc3nc(C)nc1c23	-41.3	–	–	70.9	61.2	–	62.4	56.8
COc1cccc(NC(=O)CN(C)C(=O)CC(NC(=O)c2ccccc2Cl)c2ccccc2)c1 (stereo not given)	·	–	–	–	–	–	·	·
CCOC(=O)c1cc2c(=O)n3ccccc3nc2n(Cc2ccco2)c1=NC(=O)c1ccc(OC)cc1OC	–	–	–	48.8	52.2	–	–	–
Cc1ccc(S(=O)(=O)c2cc3c(=O)n4ccccc4nc3n(Cc3ccco3)c2=N)cc1	–	–	–	37.9	57.7	–	–	–
Cc1ccc(NC(=O)/C(C#N)=C(\N)C(Cl)(Cl)Cl)nc1	?	42.9	–	72.5	70.3	–	170.9	185.5
CSc1ccc(C2=C/C(=C3/SC(=S)NC3=O)c3ccccc3O2)cc1	·	·	–	·	·	·	·	·
COc1cccc(CNC(=O)CSc2ccc(-c3cccs3)nn2)c1	–	–	–	–	–	–	·	·
CC(=O)c1nnn(-c2cccc(C#N)c2)c1C	–	–	–	–	–	–	·	·
O=C(NC(Cc1ccccc1)C(=O)O)/C(=C/c1ccco1)NC(=O)c1cccc(Br)c1 (stereo not given)	–	–	–	37	51	–	–	–
Cc1cc(NC(=O)NC(=O)c2ccccc2F)no1	–	–	–	–	–	–	·	·
CCOc1ccc2oc(C(=O)OCC(=O)N3CC(C)OC(C)C3)c(C)c2c1 (stereo not given)	·	–	–	–	–	–	·	·
NN1C(=O)/C(=C\c2ccco2)SC1=S	–	–	·	–	54.5	–	–	–
COc1ccccc1NC(=O)Nc1ccnn1C1CCN(C(=O)c2cccnc2)CC1	–	–	–	–	–	–	·	·
NNC(=O)c1cc(O)c(O)c(O)c1	–	–	–	–	54.1	–	34.4	46.2
CCc1nnc(NC(=O)c2cc(-c3ccco3)nc3ccccc23)s1	–	–	–	–	51.2	–	31.6	72.3
CC(C)NC(=O)CCc1nc2cccnc2n1-c1ccccc1	–	–	–	–	–	–	·	·
O=C(O)C1Nc2ccc(Br)cc2C2C=CCC12 (stereo not given)	-29.7	–	–	78.6	100.5	–	66.8	107.0
SMILES	MEX-5 binding	GLD-1 TGE inh	IDE cell activ	Bcl-xL primary	MCL1 BIM primary	IDE cell inh	BCLXL inh confirm	MCL1 inh confirm
C=CCNc1nc(C)c(CNc2c(C)cc(C)cc2C)nc1C#N	–	–	–	–	–	–	·	·
O=C(CN1C(=O)/C(=C/c2ccco2)SC1=S)Nc1ccc(O)c(C(=O)O)c1	–	–	–	33.5	57.7	–	–	47.4
CC(C)CCN1C(=O)c2cccc3c(N)ccc(c23)C1=O	·	185.3	53.6	172.8	+	–	145.4	164.3
NC(=O)Cn1c(=O)n(Cc2ccco2)c(=O)c2c3c(sc21)CCCCC3	–	–	–	33.8	77.2	–	31.4	76.5
O=C1CC(c2ccc(O)c(O)c2)Oc2c1ccc(O)c2O (stereo not given)	·	–	–	–	70.3	–	–	77.7
N#C/C(=C/c1ccc(N2CCCCCC2)o1)c1cccc(F)c1	–	–	–	–	–	–	·	·
CC(C)CCOc1cccc(OCC(=O)Nc2ccncc2)c1	–	–	–	–	–	–	·	·
CCCS(=O)(=O)c1nc(S(=O)(=O)c2ccc(Cl)cc2)c(N2CCC(O)CC2)s1	–	–	–	–	–	–	·	·
CC(C)(C)C1CC=C2C(C#N)=C(N)C(C#N)(C#N)C(c3cccs3)C2C1 (stereo not given)	-41.2	61.9	·	60.5	62.7	–	114.5	145.0
Cc1ccc(S(=O)(=O)N2CCOCC2)cc1NC(=O)COc1cccc(Oc2ccccc2)c1	–	–	–	–	–	–	·	·
Nc1nc(=S)c2ncn(C3OC(CO)C(O)C3O)c2[nH]1 (stereo not given)	–	–	–	–	82.2	–	–	46.7
C=C(C)c1cccc(C(C)(C)NC(=O)Nc2ccc(OC)nc2)c1	–	83	–	82	91	–	57	73
COc1ccc(CCNc2nc3ccccc3n3nnnc23)cc1OC	–	–	–	53.9	54.8	–	–	–
Cc1ccc(NC2=Nc3ccccc3N3C2=Nc2c(c(C)nn2-c2ccccc2)C3c2ccc(O)c(O)c2)cc1 (stereo not given)	·	·	–	·	·	·	·	·
CNCCNC[C@H](Cc1cccc2ccccc12)NCCc1ccccc1	·	–	–	·	·	–	·	·
O=C1c2cccc3cccc(c23)C(=O)N1c1ccc(O)cc1	–	–	–	–	–	–	·	·
Cc1cccn2c(=O)c3cc(C(=O)NCc4ccco4)c(=N)n(C(C)C)c3nc12	?	49.3	–	83.7	90.0	–	39.5	63.1
O=C1c2ccccc2-c2onc3c(N4CCN(CCO)CC4)cc(N4CCN(C(=O)c5ccco5)CC4)c1c23	–	–	–	63.4	83.0	–	53.1	58.3
N#Cc1cc2c(=O)n3ccccc3nc2n(Cc2ccco2)c1=NC(=O)c1ccco1	–	–	–	54.4	75.2	–	–	–
CCCCn1c(-c2ccc(Cl)c(Cl)c2)nc2cc3[nH]c(=O)c(C(C)C)nc3cc21	–	–	–	–	–	–	·	·
CCN1C(=O)S/C(=C\c2ccc(N3CCOCC3)cc2C)C1=O	–	–	–	–	–	–	·	·
C=CCn1c(Cc2cccc3ccccc23)n[nH]c1=S	–	–	–	–	–	–	·	·
Cc1ccc(S(=O)(=O)NNC(=O)c2ccccc2O)cc1	–	–	–	–	44.0	–	–	–
